Compounds with a hit are over-represented: about 4.9% of the library has one in this group of screens.
Calb FLC: C. albicans growth modulation with fluconazole | C. albicans CaCi-2 (fluconazole-resistant clinical isolate) + fluconazole, Alamar Blue growth, 48 h | growth inhibition, % (test concentration not listed) | 0.57% of 300,000 active;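 active means growth inhibition above about 58% in most replicates, limit read from the data, passing the limit was not always enough; inconclusive means exactly half the replicates above a set limit; inactive means most replicates below a set limit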;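 further: all wells also contain fluconazole at 8 µg/ml as a sub-toxic cotreatment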
CSC inhib: cancer stem cell inhibition; 1.1% of 300,000 active; cancer stem cell-like cells viability, luminescence; AID 2717; inhibition, % at 7.5 µM; in the data active means inhibition above about 75%; inconclusive means no clear call, values can overlap the other calls; tested in HMLE shEcad cells
Mdm2-MdmX inh: human Mdm2/MdmX binding inhibition; O15151+Q00987; SaOS-2 split-luciferase Mdm2/MdmX complementation, luminescence; inhibition, % at 8 µM; 3% of 330,000 active;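 active means inhibition of at least 50% at 8 µM in the primary screen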
PP1 inh: PP1-alpha (human) inhibition in PP5 counter-screen; 0.9% of 320,000 active; inhibition, % at 6.7 µM; P62136; purified PP1alpha, OMFP fluorescence;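 active means inhibition above the mean inhibition of all tested compounds plus 3 SD, computed separately for each screening campaign, cut at about 15% in these data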
Beta apoptosis: beta cell apoptosis inhibition. INS-1E cytokine-induced death, ATP luminescence, 48 h; percent of positive-control rescue, neutral wells zero. protection from apoptosis, % (test concentration not listed). 0.8% of 300,000 active. AID 435005;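 active means Every replicate reaches about 75%, or at least half do and their mean reaches it too, limit read from the data; inconclusive means At least half of replicates reach the limit but their mean does not; inactive means Under half of replicates reach the limit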;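 further: higher means more ATP so stronger rescue from cytokine killing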
PP5 primary: blocks human protein phosphatase 5 activity; purified PP5c, OMFP substrate fluorescence; inhibition, % at 6.7 µM; 0.18% of 320,000 active;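 active means inhibition above the campaign's mean inhibition across all tested compounds plus 3 SD, cut at about 9.5% in these data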
Target sequence (P53041 whole entry, looked up): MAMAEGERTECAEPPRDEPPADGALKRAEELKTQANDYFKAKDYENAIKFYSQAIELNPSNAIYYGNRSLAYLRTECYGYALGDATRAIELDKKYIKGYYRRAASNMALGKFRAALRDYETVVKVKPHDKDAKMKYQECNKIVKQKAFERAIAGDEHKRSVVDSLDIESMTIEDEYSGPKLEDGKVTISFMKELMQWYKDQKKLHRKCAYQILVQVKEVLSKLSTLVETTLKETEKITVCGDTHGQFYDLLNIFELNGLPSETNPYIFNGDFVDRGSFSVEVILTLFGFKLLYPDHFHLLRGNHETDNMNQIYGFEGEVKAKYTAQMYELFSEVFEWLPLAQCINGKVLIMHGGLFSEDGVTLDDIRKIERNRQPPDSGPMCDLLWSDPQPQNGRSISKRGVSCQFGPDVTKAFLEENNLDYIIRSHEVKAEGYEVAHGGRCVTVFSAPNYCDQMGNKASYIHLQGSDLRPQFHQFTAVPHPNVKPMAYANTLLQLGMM
PP1 confirm: human PP1 phosphatase inhibition, confirmation | shares compounds with PP1 inh | purified PP1alpha, OMFP substrate fluorescence | inhibition, % at 6.7 µM | 52% of 1,900 active | AID 2358;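 active means mean PP1 inhibition above a set limit taken from the earlier primary screen, cut at about 15% in these data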
PP5 inh counter: PP5 phosphatase inhibition, counter-screen for PP1 inhibitors | shares compounds with PP1 inh | purified PP5c, OMFP fluorescence | inhibition, % at 6.7 µM | 4% of 1,900 active;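 active means mean PP5 inhibition over triplicate wells above about 9.5% taken from the earlier PP1 screen, limit read from the data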
Numbers stand for hits; - = inactive; ? = inconclusive; . = no result shown.

SMILES | Calb FLC | CSC inhib | Mdm2-MdmX inh | PP1 inh | Beta apoptosis | PP5 primary | PP1 confirm | PP5 inh counter
O=C(O)c1nc(-c2ccccc2)n(-c2ccc(Cl)cc2)n1 | - | - | - | 18 | - | - | 18 | -
C[N+](C)(C)C(Cc1c[nH]c2ccccc12)C(=O)[O-] (configuration not stated) | - | . | - | . | . | . | . | .
CC(C)c1nc(N2CCN(C(=O)c3ccco3)CC2)c(C#N)c2c1COC(C)(C)C2 | - | - | - | - | . | - | . | .
CN(C)c1cc(-c2ccc(Cl)c(Cl)c2)oc(=O)c1Cl | - | - | - | - | - | - | . | .
COc1ccc(-n2c(Cn3c(=O)sc4ccccc43)nnc2SCC(=O)N2CCCC2)cc1 | . | - | - | 37.6 | - | - | - | -
Cc1ccc(S(=O)(=O)Nc2cccc(-c3ccc(N4CCCCCC4)nn3)c2)cc1 | - | - | - | 18 | - | - | - | -
Cc1occc1-c1nnc(SCC(=O)Nc2nccs2)n1Cc1ccco1 | - | - | - | 29.7 | - | - | - | -
CN(C(=O)CSc1nc2ccccc2n1C)C1CCS(=O)(=O)C1 (configuration not stated) | . | . | - | - | - | - | . | .
CN(C)/C=C1\C(=O)N(c2ccc([N+](=O)[O-])cc2)N=C1c1ccccc1 | - | - | - | 22 | - | - | - | -
CC(=O)NCC(=O)NC1CCCc2c1cnn2-c1ccc(C(C)(C)C)cc1 (configuration not stated) | - | - | - | - | - | - | . | .
Cc1ccc(C(=O)c2oc3nc(C)cc(C)c3c2N)cc1 | 121 | - | - | 21 | - | - | - | -
N/C(=N\OC(=O)COc1ccc2ccccc2c1Br)c1ccncc1 | - | - | - | - | - | - | . | .
CS(=O)(=O)c1ccc2nc(NC(=O)c3ccc(NS(=O)(=O)c4ccc(F)c(F)c4)cc3)sc2c1 | - | - | - | - | - | - | . | .
S=c1[nH]nc(-c2cc(-c3ccccc3)n[nH]2)n1/N=C/c1c(Cl)cccc1Cl | - | - | - | 18 | - | 9.6 | 27 | -
COc1ccccc1/C=C1\SC(=S)N(CCC(=O)NC2=NCCS2)C1=O | - | - | - | - | - | - | . | .
Cc1cc2c(Nc3ccccc3)ncnc2s1 | - | - | - | - | - | - | . | .
NC(=O)NC(=O)COC(=O)c1sc2ccccc2c1Cl | - | - | - | - | - | - | . | .
Cc1cc(C(=O)OCC(=O)N(C)c2c(N)n(Cc3ccccc3)c(=O)[nH]c2=O)c(C)n1-c1ccccc1 | . | . | - | 21 | - | - | - | -
Cc1ccc2nc(N3C(=O)C(O)=C(C(=O)c4ccc(C)o4)C3c3ccc(O)cc3)sc2c1 (configuration not stated) | . | - | - | 30 | - | - | 21 | -
COc1ccc(-c2cc3nc4ccccc4n3c(N)c2C#N)cc1 | - | - | - | 18 | - | - | 17 | -
CC(=O)Nc1ccc(S(=O)(=O)Nc2cccc(C(=O)Nc3ccccc3C(=O)O)c2)cc1 | - | - | - | - | - | - | . | .
CC(C)CC(=O)Nc1ncc([N+](=O)[O-])s1 | - | - | - | - | - | - | . | .
CCn1c(SCC(=O)c2ccc3c(c2)Cc2ccccc2-3)nnc1-c1ccc(N)cc1 | - | - | - | 21 | - | - | 20 | -
N#CC1(c2ccc(NC(=O)c3ccccc3)cc2)CCCC1 | - | - | . | - | - | - | . | .
Cc1ccccc1-n1nc(C(=O)O)cc1-c1ccccc1 | - | - | - | 36 | - | - | 33 | -
CC(C)C(=O)Nc1ccc(C(=O)c2ccccc2)cc1 | - | - | - | - | - | - | - | -
CCOc1cc(/C=C2\C(=N)N3N=C(S(C)(=O)=O)SC3=NC2=O)ccc1OCCOc1cccc(OC)c1 | - | - | - | - | - | - | . | .
CC(C)(C)C(=O)N1N=C(c2ccc(NS(C)(=O)=O)cc2)CC1c1cccs1 (configuration not stated) | - | - | - | 23 | - | - | - | -

Screens deposited in PubChem by several laboratories.
